Where “and” joins values, the source holds several entries; their conditions need not be identical. Identical values can stand only once. Records with an inconclusive call do not appear. A call without a number means that no potency is given here. The source holds several records for some structures; these can differ, active in one and inactive in another. Calls of active or inactive are those of the source. Calls follow the shape of the full dose curve.

The results in this text go back to PubChem BioAssay (Tox21).
Potency is read from the fitted curve at half-maximal effect.

The experiment is described as follows: p53 small molecule agonists, cell-based qHTS assay with rat liver microsomes: qHTS cell viability counter screen (AID 1963580). Also: nearly all actives have a fitted effect of over 45% in size. The following applies: p53RE-bla HCT-116 + rat microsomes, ATP viability, 16 h; series mostly up to 66 µM. The source says:
National Center for Advancing Translational Sciences [NCATS]
Division of Preclinical Innovation [DPI]
U.S. Environmental Protection Agency [EPA]
National Institutes of Environmental Health Sciences [NIEHS]
National Toxicology Program [NTP]
U.S. Food and Drug Administration [FDA]
p53, a tumor suppressor protein, is activated following cellular insult, including DNA damage and other cellular stresses. The activation of p53 regulates cell fate by inducing DNA repair, cell cycle arrest, apoptosis, or cellular senescence. The activation of p53, therefore, is a good indicator of DNA damage and other cellular stresses. The CellSensor p53RE-bla HCT-116 cell line contains a stably integrated beta-lactamase reporter gene under control of the p53 response elements. The activation of the reporter gene under culture conditions can be detected by fluorescence intensity. This cell line was used to screen the Tox21 10K compound library in the condition of presence of rat liver microsomes and to identify agonists that activate the p53 signaling pathway after in vitro metabolic activation (Ooka et al., Archive of Toxicology 96:1975-1987, 2022). The cytotoxicity of the Tox21 compound library against the p53 RE-bla HCT-116 cell line was tested in parallel by measuring the intra cellular ATP content in the same wells.
Tox21 Assay Protocol Summary:
The p53RE-bla cells were dispensed at 4,000cells/3ul/well in 1536-well black-clear bottom plates. After the assay plates were incubated at 37 C, 5% CO2 incubator for 5 hours, 23 nL of compounds dissolved in DMSO, positive controls or DMSO only was transferred to the assay plate. Following compound addition, 3 uL of rat liver microsomes (Molecular Toxicology, Boone, NC) at final concentration of 0.5 mg/mL and 1uL of B-Nicotinamide adenine dinucleotide 2'-phosphate (NADPH) at final concentration of 0.5 mg/mL were transferred to the assay plate. The plates were incubated at 37 C for 16 hours. 1 uL of LiveBLAzer detection mixture was added to each well and the plates were incubated at room temperature in the dark for 2 h. Fluorescence intensity at 460 and 530 nm emission and 405 nm excitation were measured by an Envision plate reader. For cell viability readout that measures cytotoxicity, 4 ul/well of CellTiter-Glo reagent was added into the assay plates using a Flying Reagent Dispenser. After 30 min incubation at room temperature, the luminescence intensity in the plates was measured using a ViewLux plate reader.
With `OC[C@H]1O[C@@H](Oc2ccc(O)cc2)[C@H](O)[C@@H](O)[C@@H]1O`, the Potency result was “inactive”.

For `Cc1cc(=O)oc2cc(O)ccc12`, the Potency result was “inactive”.

Consider `N[C@@H](Cc1cc(I)c(Oc2ccc(O)c(I)c2)c(I)c1)C(=O)O`, for which the Potency entry is “inactive”.

For `CCCCCCCCOc1ccc(C(=O)c2ccccc2)c(O)c1`, the Potency result was “inactive”. For `Nc1ncnc2nc[nH]c12`, the Potency entry is “inactive”. Consider `CCN=c1cc2oc3cc(NCC)c(C)cc3c(-c3ccccc3C(=O)OCC)c-2cc1C`, for which the Potency is 20.4 µM (active) and 40.8 µM (active). The value for `C[Si](O[Si](C)(C)C)O[Si](C)(C)C` was “inactive”; that for `OC1CCCCC1` was “inactive”; that for `Cc1ccc(S(=O)(=O)N=C=O)cc1` was “inactive”. In the case of `Cc1cc(C(C)(C)C)c(O)c(C(C)(C)C)c1`, the Potency result was “inactive”. Regarding `CC(O)CC(C)(C)O` (stereo not given), the Potency result was “inactive”. Next, `O=S(=O)(O)c1ccc2ccccc2c1`: “inactive”; `CCC(O)OCCCOC` (stereo not given): “inactive”; `CC/C(=C(\c1ccccc1)c1ccc(OCCN(C)C)cc1)c1ccccc1`: 1.83 µM (active) and 28.8 µM (active) and inactive.

Turning to `O=C(O)c1[nH]n(-c2ccc(S(=O)(=O)O)cc2)c(=O)c1N=Nc1ccc(S(=O)(=O)O)cc1`, the Potency entry is “inactive”.

For `O=c1ccc2ccccc2o1`, the Potency result was “inactive”. Turning to `CC(O)CN(CCN(CC(C)O)CC(C)O)CC(C)O` (stereo not given), the Potency entry is “inactive”. The value for `O=C(c1ccccc1)C(O)c1ccccc1` (stereo not given) was “inactive”; that for `CCCCCNCCCCC` was “inactive”. On to `CCCC(=O)O`, for which the Potency entry was “inactive”.

Turning to `CCC[C@H](N[C@@H](C)C(=O)N1[C@H](C(=O)O)C[C@@H]2CCCC[C@@H]21)C(=O)OCC`, the Potency result is “inactive”. Next, `CC12CCC(CC1)C(C)(C)O2`: “inactive”; `COc1ccc(C)cc1N`: “inactive”.

As to `c1ccc(Nc2ccccc2)cc1`, the Potency result was “inactive”. For `Cc1c(OCC(F)(F)F)ccnc1CS(=O)c1nc2ccccc2[nH]1` (stereo not given), the Potency result is “inactive”. The value for `O=NO` was “inactive”. In the case of `Cc1ccc(C)c(O)c1C`, the Potency entry was “inactive”. For the compound `Cc1cn([C@H]2C[C@H](N=[N+]=[N-])[C@@H](CO)O2)c(=O)[nH]c1=O`, the Potency entry is “inactive”. Next, `Cc1cccc(Nc2cc(Cl)nc(SCC(=O)O)n2)c1C`: “inactive”; `CCc1ccc(O)cc1`: “inactive”.

In the case of `CCCOC(=O)NCCCN(C)C`, the Potency result is “inactive”. Next, `Nc1cccc(N)c1`: “inactive”; `CCCOCC(C)O` (stereo not given): “inactive”; `Clc1ccccn1`: “inactive”. As for `COC(=O)CCCCC(=O)OC`, the Potency result is “inactive”. As for `NC(=O)N/N=C/c1ccc([N+](=O)[O-])o1`, the Potency result is “inactive”. In the case of `CC(CCl)OP(=O)(OC(C)CCl)OC(C)CCl` (stereo not given), the Potency entry is “inactive”. Next, `c1ccc2cc(Nc3ccc(Nc4ccc5ccccc5c4)cc3)ccc2c1`: “inactive”; `Cc1ccc(N)c([N+](=O)[O-])c1`: “inactive”; `Nc1ccc(S(=O)(=O)c2ccc(N)cc2)cc1`: “inactive”.
